Pf Dd2 growth: qHTS Primary assay for Inhibitors of Plasmodium falciparum Dd2 growth in vitro; P. falciparum Dd2 growth, SYBR Green, 72 h; Potency, µM (doses to about 28.9 µM), usual class: inhibitors; 4.3% of 120,000 active; AID 1347417, 2020; active = well fitted inhibition curve with a large enough effect; also: nearly all actives have a fitted effect of over 65% in size
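Infected erythrocytes (Dd2, 0.3% parasitemia, 2.5% hematocrit final) are added to compound in RPMI-1640/Albumax II medium, grown 72 h at 37C in low oxygen, then lysed with saponin/Triton-X containing SYBR Green and read by fluorescence.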
Each line names hits and unclear results; the compound was inactive in the other large screens. Only a selection was taken, and hits are over-represented in it overall.

Cc1cccc(C(=O)NCCC2CCN(C(=O)Nc3cc(F)ccc3F)CC2)c1	none
CN1C(=O)C2(CCN(C(=O)CCn3cnnn3)CC2)c2ccccc21	none
COc1ncccc1CNC[C@H]1Cn2c(-c3ccc(F)cc3)cnc2CO1	Pf Dd2 growth 25.1µM
CC(C)c1noc(-c2cn(C3CCN(C(=O)c4cc5ccccc5[nH]4)C3)nn2)n1 (stereo not given)	none
COc1ccc2[nH]cc(CCNC(=O)CN3CCCc4nc(C5CC5)ncc4C3=O)c2c1	none
CC(C)(C)OC(=O)N1CCC(c2c(C(=O)NCc3ccccn3)cnn2-c2ccccc2Cl)CC1	none
CCOC(=O)c1ccc(OCC2c3cc(OC)c(OC)cc3CCN2C(=O)c2ccc(S(=O)(=O)N3CCCC3)cc2)cc1 (stereo not given)	Pf Dd2 growth 11µM
CCNC(=O)NCCc1ncc(C)n1Cc1ccc(F)cc1	none
COc1ccc(CN2CCCn3nc(C)c(-c4ccccc4Oc4ccccc4)c32)cc1O	Pf Dd2 growth 1.26µM
Cc1ccc(CN2CC[C@@H]3[C@H]2C(=O)NC[C@H](CCC(=O)NCc2ccc(F)cc2)N3C)cc1	none
O=C(c1ccsc1)N1CC2CC(C1)[C@H]1CCCC(=O)N1C2 (stereo not given in full)	none
CN1[C@@H](CCC(=O)N2CCOCC2)CNC(=O)[C@@H]2[C@H]1CCN2C1CCOCC1	none
Cc1cccc(S(=O)(=O)c2cn(Cc3ccccc3)c3cc(N4CCCC(C)C4)c(F)cc3c2=O)c1 (stereo not given)	none
Cc1ncn(CC(=O)N[C@H]2CCOC[C@H]2C2CCOCC2)c1C	none
CCN(CC)C(=O)c1ccc(CN2C(=O)NC3(CCS(=O)(=O)CC3)C2=O)cc1	none
O=C(CSc1nc2c([nH]c3ccccc32)c(=O)n1-c1ccccc1)Nc1ccc2c(c1)OCO2	Pf Dd2 growth 11µM
COc1ccc(CCC(=O)N2CCCN(C)c3ccccc32)cc1	none
COc1cccc(C(CC(=O)NCCc2ccc(OC)c(OC)c2)c2c[nH]c3ccccc23)c1 (stereo not given)	none
Cc1ccccc1S(=O)(=O)N1CCCC(CCC(=O)NCCCn2cccn2)C1 (stereo not given)	none
O=C(NCc1ccc(F)c(Cl)c1)c1cccc2c1CCN2C(=O)C1CC1	none
Cc1nn(C)c(C)c1CCC(=O)N1C[C@@H](Oc2ccccc2)C[C@H]1C(=O)NC1CC1	none
CCc1ccc(S(=O)(=O)c2nnn3c2nc(NCc2ccc(F)cc2)c2ccccc23)cc1	none
CN(Cc1ccc2nsnc2c1)C(=O)c1cccc(-n2cnnc2)c1	none
Cc1cccc(NC(=O)c2c(Br)sc3c2CCCC3)c1	none
Cc1ccc2nc(-c3ccc(C)o3)c(Nc3ccc4c(c3)OCCO4)n2c1	none
COCCNC(=O)c1coc(COc2ccc3c(c2)C(c2ccc(C)cc2)N(C(=O)C2CC2)CC3)n1 (stereo not given)	none
Cc1ccc2nc(CO[C@H]3CN(Cc4ccc(C(F)(F)F)cc4)C[C@H]3F)[nH]c2c1	Pf Dd2 growth 8.9µM
COc1cccc(-c2ccccc2NC(=O)C2CCN(CC=C(C)C)CC2)c1	Pf Dd2 growth 5.6µM
COc1cc(=O)n2c(c1C(=O)Nc1cccc(F)c1C)CCCC2	none
COc1ccc(CCC2CCCN(S(=O)(=O)N(C)C)C2)cc1 (stereo not given)	none
O=C1CCN(C(=O)CCCc2c[nH]c3ccccc23)CCCOCCN1	none
O=C(Cc1cccs1)N1CCC(c2n[nH]c(=O)n2Cc2ccc(F)cc2)CC1	none
CCSc1nc2ccccc2c(OCc2cc(C(=O)OC)ccc2OC)c1C(=O)OC	none
CCOC(=O)CNC(=O)c1ccc(CN2C(=O)NC3(CCS(=O)(=O)CC3)C2=O)cc1	none
Cc1ccc(C(=O)NC2CCN(c3cnn(CC4CC4)c(=O)c3)CC2)cc1C	none
CCOc1ccc(Cn2c(CNS(=O)(=O)c3cccc(Cl)c3)nc3cccnc32)cc1	none
CCn1cc(C(=O)N2CCN(c3cc(C)ccc3C)CC2)c(=O)c2cc(S(=O)(=O)N3CCCCC3)ccc21	none
COCc1cc(=O)n(CC(=O)Nc2ccc(C)c(Cl)c2)c(N2CCOCC2)n1	none
O=C(c1ccc2c(c1)CCN2S(=O)(=O)c1ccccc1)N1CCN(c2ccccc2F)CC1	none
Cc1ccc(-c2nnc(C3CN(C(=O)c4sccc4C)CC34CCOCC4)o2)cc1 (stereo not given)	none
CC(=O)N1CCN(c2nc(-c3c(C)noc3C)cc3cc(CN(C)C)oc23)CC1	Pf Dd2 growth 7.94µM
Cc1ccsc1CN1CCCCCCNC(=O)CC1c1ccccc1 (stereo not given)	Pf Dd2 growth 13µM
Cc1ccccc1Nc1nnc(-c2ccc(C)c(S(=O)(=O)N3CCOCC3)c2)c2ccccc12	none
COc1cc(CNC(=O)c2nc(C(O)c3ccccn3)oc2C)cc(OC)c1 (stereo not given)	none
CCNC(=O)N1CC(Oc2ccccc2-c2nc(-c3cnccn3)no2)C1	none
COc1ccc(N2CC(C(=O)NC(C)C)NC2=O)cc1 (stereo not given)	none
O=C(Cc1c[nH]c2ncc(-c3ccsc3)cc12)NCc1cccnc1	none
CN1CCC(C(=O)N2CCC3(CC2)OC(=O)N(Cc2ccccc2F)C3(C)c2ccccc2)CC1 (stereo not given)	Pf Dd2 growth 5.6µM
Cc1ccc(C)c(CN2CCC(CNC(=O)Nc3ccc(Br)cc3F)CC2)c1	Pf Dd2 growth 8.91µM
COc1ccc(-c2[nH]ncc2CN2CC[C@H]3CC[C@@H](C2)N3)cc1	none

Compound activity deposited in PubChem by National Center for Advancing Translational Sciences (NCATS).
